54 sequences from publication PMC7819943, “Rice protein-binding microarrays: a tool to detect cis-acting elements near promoter regions in rice” can be followed below.

The full ranking holds about 39,000 sequences; the median of “fluorescence intensity (a.u.)” is about 4,300, and the highest 2% start at about 39,000. The sample holds the highest values, similar sequences and a random draw of the others, so the mix is not that of the screen.

For the test, the target named is T1, OsSMF1 (Oryza sativa, UniProt Q6ZLB0 1-436).
T1 sequence: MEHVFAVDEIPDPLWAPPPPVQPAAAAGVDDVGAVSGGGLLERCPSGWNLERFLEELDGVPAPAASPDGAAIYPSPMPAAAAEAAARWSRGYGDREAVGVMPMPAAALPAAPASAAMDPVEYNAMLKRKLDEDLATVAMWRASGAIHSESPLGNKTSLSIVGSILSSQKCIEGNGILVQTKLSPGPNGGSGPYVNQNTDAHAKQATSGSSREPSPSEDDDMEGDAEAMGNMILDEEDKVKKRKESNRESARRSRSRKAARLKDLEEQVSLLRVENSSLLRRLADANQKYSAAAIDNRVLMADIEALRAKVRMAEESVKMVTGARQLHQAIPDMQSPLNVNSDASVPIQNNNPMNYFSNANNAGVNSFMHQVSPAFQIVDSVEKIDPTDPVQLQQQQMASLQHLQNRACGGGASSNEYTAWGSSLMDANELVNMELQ
The test can be described thus: protein-binding microarray (RPBM); PBS, 2% BSA, 51.3 ng/ul salmon testes DNA, 50 uM zinc acetate, 200 nM TF, 25 C, 1 h; high values mean tight binding. Particulars: protein: recombinant; tags: N-terminal polyhistidine and DsRed monomer fusion (pET32a); chain copies: 2; label: CyDye5-dUTP incorporated in the synthesized complementary strand; 3' TTTTT single-stranded linker to array surface; dsDNA, one strand shown. Summed up:
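Transcription factors were made in E. coli BL21-CodonPlus as N-terminal fusions to a polyhistidine tag and DsRed, then purified on Ni–NTA. After primer extension with Cy5-dUTP and blocking with 2% BSA, a custom Agilent array was exposed for 1 h at 25 °C to 200 nM protein in PBS, 2% BSA, salmon testes DNA and 50 µM zinc acetate. Washed arrays were scanned on an Axon 4000B, and the binding signal is per-feature fluorescence intensity in arbitrary units.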
Take “AGTTGACGTGGCATACTGACACGTGGGCCCCATGTGGGTTCGGAGTCACCTAGTGCAG”: the binding signal was 24900 fluorescence intensity (a.u.). In the case of “AAACGTAATCTAATAACAAAACAAATTACAGAACTGTAAACGGAGTCACCTAGTGCAG” it was 11100 fluorescence intensity (a.u.); in that of “ATCCACCGCTGAGTCCCAGACGAGCGAGGGCCAGATCATCCGGAGTCACCTAGTGCAG”, 3410 fluorescence intensity (a.u.); in that of “TAGAAAGTGCCCAATTAGTATAGGTATAGATAGATAGACTCGGAGTCACCTAGTGCAG”, 51000 fluorescence intensity (a.u.). In the case of “TGTAGGTATAAGAGTGAGTTGGTGAATTATAGGGTAGACTCGGAGTCACCTAGTGCAG”, the binding signal was 7410 fluorescence intensity (a.u.). On to “GCATTATATTAGTAGGTCGTGTATTATATTAGTAGGTACTCGGAGTCACCTAGTGCAG”, for which the binding signal was 4260 fluorescence intensity (a.u.). In the case of “ATTACATACTAATTACATATGTAAGTGAGGTGTAACTACTCGGAGTCACCTAGTGCAG” it was 4160 fluorescence intensity (a.u.); in that of “GAACGGTCAAATAGCCGTTAGTGCCACGTGGCGCCTTCCCCGGAGTCACCTAGTGCAG”, 25100 fluorescence intensity (a.u.); in that of “AAAAGCCCACCACCACCCAACCCGCCCAACGCCACGTCACCGGAGTCACCTAGTGCAG”, 24800 fluorescence intensity (a.u.). In the case of “ATACTTCCATTTGTGCCATACATTTTGTCATTTCGACCTGCGGAGTCACCTAGTGCAG” it was 3330 fluorescence intensity (a.u.). In the case of “GCGCCGCCAGCCGCTACAGGTCAGCGGCAACAGCAGGTTCCGGAGTCACCTAGTGCAG” it was 29200 fluorescence intensity (a.u.); in that of “CTGCAGTACAACAAACATGATAGTACTTGAAATCATCTTGCGGAGTCACCTAGTGCAG”, 27400 fluorescence intensity (a.u.); in that of “ATCACTTCATTATCACATGACAGACCAACATATAATGATGCGGAGTCACCTAGTGCAG”, 44500 fluorescence intensity (a.u.). Consider “TAATAAGAGGCTGTAAGTCGGCTAAATGCTGAGGTGGAGGCGGAGTCACCTAGTGCAG”, for which the binding signal is 8660 fluorescence intensity (a.u.). In the case of “TCGAAGAAGCCCTTTATTTCTCTTTTCGATACTCACACAACGGAGTCACCTAGTGCAG” it was 3260 fluorescence intensity (a.u.); in that of “ACGCGCTCGCCTCGCGTCATCGGATCAAATGGTGGAGGCGCGGAGTCACCTAGTGCAG”, 3970 fluorescence intensity (a.u.); in that of “GGTCCGGTGTGACACTGTGACCCCGCCGTAACCCCGTAACCGGAGTCACCTAGTGCAG”, 4060 fluorescence intensity (a.u.). In the case of “CAGACAGACACAGAGAGATCGATATCAACATGCTTTAGTCCGGAGTCACCTAGTGCAG” it was 3710 fluorescence intensity (a.u.); in that of “ATACTTGGACTATTCTCTTTCGGAAACTTGACTAGTTACACGGAGTCACCTAGTGCAG”, 43200 fluorescence intensity (a.u.). With “AAGAAGAAGACGACGACGTGGCGAGCCAAGTAGCAGCAAACGGAGTCACCTAGTGCAG”, the binding signal was 3620 fluorescence intensity (a.u.). In the case of “GGCGTATTCCAAAAGCCTTGGCCACCATTATTGCGTGGCACGGAGTCACCTAGTGCAG” it was 6820 fluorescence intensity (a.u.); in that of “GTAGGTGACATGTGTGGTGTCACACTGACTCAGCCATCACCGGAGTCACCTAGTGCAG”, 10600 fluorescence intensity (a.u.); in that of “GAGTCGTTATCTGCATTGATGTGTCTCCTGACTCCTGAGACGGAGTCACCTAGTGCAG”, 3840 fluorescence intensity (a.u.).

Regarding “CAAAGGAACACATCTGGGTCATCAGACAACTCAATAGAGTCGGAGTCACCTAGTGCAG”, the binding signal was 43000 fluorescence intensity (a.u.). In the case of “TTTCGGGATCCGACACGGGCTGAATCCGGCCCATCCAAACCGGAGTCACCTAGTGCAG” it was 37800 fluorescence intensity (a.u.); in that of “CTTCGTCTCCTCCTCCTCCACGTCATCCGCCTCCGCCTCCCGGAGTCACCTAGTGCAG”, 26000 fluorescence intensity (a.u.); in that of “CCAAGCAAGCATACAGAGAGCAATAAAAGTATAAAACACACGGAGTCACCTAGTGCAG”, 4950 fluorescence intensity (a.u.). On to “GTCTAGCTAGTGCAATTAGAGTAACCTATATATCACACAACGGAGTCACCTAGTGCAG”, for which the binding signal is 52200 fluorescence intensity (a.u.). As to “ATGTCAAGACAACAACAGTTGTAAATGTGATCTGGACATACGGAGTCACCTAGTGCAG”, the binding signal was 3540 fluorescence intensity (a.u.). In the case of “ACACACACACACACCCACCACACCACCCCGGCCGCTTCCGCGGAGTCACCTAGTGCAG” it was 3210 fluorescence intensity (a.u.); in that of “TGAGCCCATTCTATCTTGTACCAATTTGTGGGATATGGCCCGGAGTCACCTAGTGCAG”, 41000 fluorescence intensity (a.u.); in that of “CGGTGTTTGTAATTCATTTTATATAATGAAAATGGATTATCGGAGTCACCTAGTGCAG”, 44600 fluorescence intensity (a.u.).

On to “TTCATTGACCGAGAACGATAGCACGCATCACATCAGCATCCGGAGTCACCTAGTGCAG”, for which the binding signal was 3250 fluorescence intensity (a.u.). For “TTGAAACGTAACACTTGATATATGTATACATTATCCAACCCGGAGTCACCTAGTGCAG”, the binding signal was 3150 fluorescence intensity (a.u.).

Consider “TTCTCTTCCAAAGGAAATGTATAAATCCACCATTAACTTTCGGAGTCACCTAGTGCAG”, for which the binding signal is 19900 fluorescence intensity (a.u.).

As to “AATCTCACCCATCCACGTGTCCCCAGATCTCATCCCCATCCGGAGTCACCTAGTGCAG”, the binding signal is 18700 fluorescence intensity (a.u.).

On to “GTGATTTATCCGAGCAGAGTGGCGGCGGCTTCGCCGAGTACGGAGTCACCTAGTGCAG”, for which the binding signal is 39600 fluorescence intensity (a.u.). As to “ACCATATGACTTATATATCTGTCGTCAGCTCATTTCTATGCGGAGTCACCTAGTGCAG”, the binding signal is 7290 fluorescence intensity (a.u.). In the case of “GGAAGCGGCTGCTGACAATGGGGATTAGATAGGCTAAGGGCGGAGTCACCTAGTGCAG” it was 3700 fluorescence intensity (a.u.); in that of “TAAACACAATTCTCCCTAATTATTATTTCTGGATGATGAGCGGAGTCACCTAGTGCAG”, 41400 fluorescence intensity (a.u.).

Take “GCCGGCGTCGCCGTCGGGGATGCACCTCGGCGCGTCCGTCCGGAGTCACCTAGTGCAG”: the binding signal is 3550 fluorescence intensity (a.u.). In the case of “AAGAGACCTGTTTATTAGCGTCACTGACAGTCGTTGTCACCGGAGTCACCTAGTGCAG” it was 3660 fluorescence intensity (a.u.); in that of “AGGTACGTAAATTTTATATATTCCATATGAGCTCTAAATACGGAGTCACCTAGTGCAG”, 3580 fluorescence intensity (a.u.); in that of “GAAACCTGATGATGCTTGATGGAAATCCATTAGACAGCGTCGGAGTCACCTAGTGCAG”, 4580 fluorescence intensity (a.u.). For “AATATACAACACTATATTATTAATGCAGTCCAATCGATATCGGAGTCACCTAGTGCAG”, the binding signal is 37000 fluorescence intensity (a.u.). In the case of “CATATATATCTGACTAAAACGGTATATGTTGCACGTAGTGCGGAGTCACCTAGTGCAG” it was 3360 fluorescence intensity (a.u.); in that of “ATGCAGCCACACGGATGTTGGACGTCATTGTCTATAGTGTCGGAGTCACCTAGTGCAG”, 4580 fluorescence intensity (a.u.); in that of “ATCCTTCATTATGTTAGAGTACCACATGGGAAGTCGAGACCGGAGTCACCTAGTGCAG”, 3750 fluorescence intensity (a.u.). Regarding “TACAACTACGGCCCTCCGCAGCCACAGGCGCCGCCGCCGCCGGAGTCACCTAGTGCAG”, the binding signal was 3340 fluorescence intensity (a.u.). “AGTGGAAGCAGGTCTTTTACTGATCGATCAAGGTCTGATGCGGAGTCACCTAGTGCAG”: the binding signal was 16800 fluorescence intensity (a.u.). Regarding “CCTTTTCAATGTTCTTGTCATCACTGCTCGTGTCACCCGTCGGAGTCACCTAGTGCAG”, the binding signal is 5650 fluorescence intensity (a.u.).

Regarding “ATCAGCAAGAATGCGAGGGAGACGGCGGAGAGCTCGGGAACGGAGTCACCTAGTGCAG”, the binding signal is 43000 fluorescence intensity (a.u.). “TGGCTATACTATTGAACTTGCTCTCGTGGGACCCACATACCGGAGTCACCTAGTGCAG”: the binding signal is 3680 fluorescence intensity (a.u.). In the case of “TTCAGATGTACAATTTTGCTGGATTACTAGTAGTTTTCTTCGGAGTCACCTAGTGCAG” it was 17600 fluorescence intensity (a.u.).
